Common to all, as to parameters: scale not given: direction of the effect not stated beside the values
The target of experiment [1] is Protein translocase subunit SecA (Escherichia coli (strain K12)) (UniProt P10408). As to the kind of experiment: Assay to Identify E. coli SecA ATPase Inhibitors. The format is functional. Conditions: 30 µM.
Experiment [2] deals with T1, Ubiquitin-activating enzyme e1, putative (Leishmania donovani (strain BPK282A1)) (UniProt E9BSI1).
T1 sequence (whole entry): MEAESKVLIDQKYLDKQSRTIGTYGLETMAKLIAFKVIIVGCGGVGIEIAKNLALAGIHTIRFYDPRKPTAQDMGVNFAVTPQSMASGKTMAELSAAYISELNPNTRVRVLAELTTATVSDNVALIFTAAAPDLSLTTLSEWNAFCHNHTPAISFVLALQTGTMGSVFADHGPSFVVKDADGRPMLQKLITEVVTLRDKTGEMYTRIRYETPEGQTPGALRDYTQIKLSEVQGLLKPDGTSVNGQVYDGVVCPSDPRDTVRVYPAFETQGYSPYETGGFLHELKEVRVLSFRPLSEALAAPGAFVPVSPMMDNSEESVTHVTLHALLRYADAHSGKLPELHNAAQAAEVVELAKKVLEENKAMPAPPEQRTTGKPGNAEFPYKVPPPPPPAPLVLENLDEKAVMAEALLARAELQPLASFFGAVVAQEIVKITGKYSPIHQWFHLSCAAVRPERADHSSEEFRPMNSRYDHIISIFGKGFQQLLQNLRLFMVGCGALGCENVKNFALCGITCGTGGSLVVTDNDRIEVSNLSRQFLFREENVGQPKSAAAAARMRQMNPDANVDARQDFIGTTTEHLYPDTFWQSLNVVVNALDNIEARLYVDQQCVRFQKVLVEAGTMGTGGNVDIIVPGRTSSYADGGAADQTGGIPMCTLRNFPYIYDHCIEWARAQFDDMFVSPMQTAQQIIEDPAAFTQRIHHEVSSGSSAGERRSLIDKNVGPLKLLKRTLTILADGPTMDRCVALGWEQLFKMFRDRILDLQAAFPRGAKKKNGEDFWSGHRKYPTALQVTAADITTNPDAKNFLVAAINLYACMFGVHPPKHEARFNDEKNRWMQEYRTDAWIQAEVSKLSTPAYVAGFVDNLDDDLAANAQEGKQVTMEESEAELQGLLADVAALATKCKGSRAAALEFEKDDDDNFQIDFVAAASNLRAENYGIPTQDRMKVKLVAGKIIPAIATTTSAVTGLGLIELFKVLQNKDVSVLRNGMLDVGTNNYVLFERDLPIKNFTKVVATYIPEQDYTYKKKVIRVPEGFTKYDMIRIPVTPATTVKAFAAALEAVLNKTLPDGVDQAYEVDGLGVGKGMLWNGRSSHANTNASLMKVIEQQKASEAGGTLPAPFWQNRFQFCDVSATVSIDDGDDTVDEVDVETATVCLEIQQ
As to the kind of experiment: Leishmania donovani Ubiquitin Activating Enzyme (LdE1). The format is functional. The settings on record: 30 µM.

Experiment [3] deals with AMP-activated protein kinase, AMPK (Homo sapiens) (UniProt P54646+O43741+P54619+Q9UGJ0+Q9Y478+Q13131+Q9UGI9). The experiment can be described thus: AMP-dependent Kinase enzyme assay. An in vitro enzyme assay that detects ADP turnover that is directly proportional to AMPK activity. This uses naive AMPK that is activated during the assay with MK-8722. It is filed as functional. The settings on record: 30 µM.

Experiment [4] concerns the target Sialic acid-binding Ig-like lectin 9 (Homo sapiens) (UniProt Q9Y336). As to the kind of experiment: Hs-Siglec9 ALPHAscreen SOP 20170721. The settings on record: 10 µM. (In general: In Alpha technology, singlet oxygen from a donor bead excites a nearby acceptor bead.)
Experiment [5] has as its system Trypanosoma cruzi. The experiment can be described thus: Trypanosoma cruzi phosphomannomutase and mannose-1-phosphate guanylyltransferase assay. The format is functional. Conditions: 10 µM.
Experiment [6] addresses T2, Arginase-2, mitochondrial (Homo sapiens) (UniProt P78540).
T2 sequence (whole entry): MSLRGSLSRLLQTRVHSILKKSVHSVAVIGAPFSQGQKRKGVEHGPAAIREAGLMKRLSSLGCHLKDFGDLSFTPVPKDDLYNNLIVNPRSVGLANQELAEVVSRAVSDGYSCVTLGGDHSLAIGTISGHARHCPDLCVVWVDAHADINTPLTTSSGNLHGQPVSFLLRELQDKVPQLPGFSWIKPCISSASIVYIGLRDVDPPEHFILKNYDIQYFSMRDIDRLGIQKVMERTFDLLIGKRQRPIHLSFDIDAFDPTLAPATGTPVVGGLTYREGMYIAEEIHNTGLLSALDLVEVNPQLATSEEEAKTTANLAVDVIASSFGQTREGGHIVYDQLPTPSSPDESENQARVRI
As to the kind of experiment: in vitro enzyme assay to detect the production of urea directly proportional to the activity of Arginase II. Also: in the data most compounds retested in dose-response had high values. It is filed as functional. The settings on record: 33.3 µM.

Experiment [7] concerns the target T3, Proteasome subunit beta (Trypanosoma cruzi) (UniProt O96673).
T3 sequence (whole entry): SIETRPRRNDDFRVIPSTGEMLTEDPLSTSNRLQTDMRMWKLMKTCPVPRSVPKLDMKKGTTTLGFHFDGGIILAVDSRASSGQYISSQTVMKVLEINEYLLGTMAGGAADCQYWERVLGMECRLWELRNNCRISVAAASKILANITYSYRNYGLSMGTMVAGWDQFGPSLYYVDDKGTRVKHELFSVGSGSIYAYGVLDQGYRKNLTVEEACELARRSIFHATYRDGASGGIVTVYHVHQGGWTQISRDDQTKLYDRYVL
As to the kind of experiment: Trypanosoma cruzi proteasome chymotrypsin-like activity (TcProtChymo) assay. Also: in the data most compounds retested in dose-response had high values. It is filed as functional. The settings on record: 9.37 µM.

The species named for experiment [8] is Homo sapiens. As to the kind of experiment: To identify inhibition of the IFN signalling (Jak-Stat) pathway via expression of an eGFP reporter gene under the control of an IFN-stimulated response element (ISRE) containing MxA promoter. The format is functional. Conditions: 30 µM.
For experiment [9], the target named is T4, Tyrosyl-tRNA synthetase, putative (Trypanosoma cruzi (strain CL Brener)) (UniProt Q4DSP6).
T4 sequence (whole entry): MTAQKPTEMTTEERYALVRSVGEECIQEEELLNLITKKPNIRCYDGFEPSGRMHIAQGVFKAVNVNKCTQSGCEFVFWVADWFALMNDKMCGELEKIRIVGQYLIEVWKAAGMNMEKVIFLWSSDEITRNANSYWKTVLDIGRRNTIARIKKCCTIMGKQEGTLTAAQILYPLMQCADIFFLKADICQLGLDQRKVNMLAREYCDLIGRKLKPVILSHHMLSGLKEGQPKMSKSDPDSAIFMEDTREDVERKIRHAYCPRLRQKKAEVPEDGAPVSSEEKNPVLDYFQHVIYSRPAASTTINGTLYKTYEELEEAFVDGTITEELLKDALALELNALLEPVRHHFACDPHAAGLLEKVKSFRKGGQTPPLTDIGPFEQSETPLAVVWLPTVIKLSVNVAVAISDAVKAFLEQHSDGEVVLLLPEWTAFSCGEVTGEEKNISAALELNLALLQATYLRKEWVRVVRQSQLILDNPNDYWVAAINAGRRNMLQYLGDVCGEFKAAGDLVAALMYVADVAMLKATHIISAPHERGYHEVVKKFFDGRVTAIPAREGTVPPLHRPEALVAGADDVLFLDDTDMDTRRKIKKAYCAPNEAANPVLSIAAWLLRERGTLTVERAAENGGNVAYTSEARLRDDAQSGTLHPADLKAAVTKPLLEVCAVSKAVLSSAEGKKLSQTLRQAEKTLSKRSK
As to the kind of experiment: Trypanosoma cruzi tyrosyl tRNA synthetase (TcYRS) _High Tyrosine SOP. Also: in the data most compounds retested in dose-response had high values. The format is functional. Conditions: 30 µM.

The target in experiment [10] is T4, Tyrosyl-tRNA synthetase, putative (Trypanosoma cruzi (strain CL Brener)). The experiment can be described thus: Trypanosoma cruzi tyrosyl tRNA synthetase (TcYRS) SOP. The settings on record: 30 µM. It is filed as functional.
Experiment [11] addresses Chromo domain-containing protein 1 (Saccharomyces cerevisiae (strain ATCC 204508 / S288c) (Baker's yeast)) (UniProt P32657). The experiment can be described thus: ScCHD-1 Enzyme Inhibition Assay. Also: in the data most compounds retested in dose-response had high values. The format is functional. The settings on record: 30 µM.

For some of these results: Potency and affinity values are given separately.

Data on eleven molecules can be found in ChEMBL document CHEMBL3988442, “University of Dundee, Small-Polar-MMV Screening Library” (2021).

Sequence of Chromo domain-containing protein 1 (Saccharomyces cerevisiae (strain ATCC 204508 / S288c) (Baker's yeast)) (P32657 whole entry, the tested form may be a part): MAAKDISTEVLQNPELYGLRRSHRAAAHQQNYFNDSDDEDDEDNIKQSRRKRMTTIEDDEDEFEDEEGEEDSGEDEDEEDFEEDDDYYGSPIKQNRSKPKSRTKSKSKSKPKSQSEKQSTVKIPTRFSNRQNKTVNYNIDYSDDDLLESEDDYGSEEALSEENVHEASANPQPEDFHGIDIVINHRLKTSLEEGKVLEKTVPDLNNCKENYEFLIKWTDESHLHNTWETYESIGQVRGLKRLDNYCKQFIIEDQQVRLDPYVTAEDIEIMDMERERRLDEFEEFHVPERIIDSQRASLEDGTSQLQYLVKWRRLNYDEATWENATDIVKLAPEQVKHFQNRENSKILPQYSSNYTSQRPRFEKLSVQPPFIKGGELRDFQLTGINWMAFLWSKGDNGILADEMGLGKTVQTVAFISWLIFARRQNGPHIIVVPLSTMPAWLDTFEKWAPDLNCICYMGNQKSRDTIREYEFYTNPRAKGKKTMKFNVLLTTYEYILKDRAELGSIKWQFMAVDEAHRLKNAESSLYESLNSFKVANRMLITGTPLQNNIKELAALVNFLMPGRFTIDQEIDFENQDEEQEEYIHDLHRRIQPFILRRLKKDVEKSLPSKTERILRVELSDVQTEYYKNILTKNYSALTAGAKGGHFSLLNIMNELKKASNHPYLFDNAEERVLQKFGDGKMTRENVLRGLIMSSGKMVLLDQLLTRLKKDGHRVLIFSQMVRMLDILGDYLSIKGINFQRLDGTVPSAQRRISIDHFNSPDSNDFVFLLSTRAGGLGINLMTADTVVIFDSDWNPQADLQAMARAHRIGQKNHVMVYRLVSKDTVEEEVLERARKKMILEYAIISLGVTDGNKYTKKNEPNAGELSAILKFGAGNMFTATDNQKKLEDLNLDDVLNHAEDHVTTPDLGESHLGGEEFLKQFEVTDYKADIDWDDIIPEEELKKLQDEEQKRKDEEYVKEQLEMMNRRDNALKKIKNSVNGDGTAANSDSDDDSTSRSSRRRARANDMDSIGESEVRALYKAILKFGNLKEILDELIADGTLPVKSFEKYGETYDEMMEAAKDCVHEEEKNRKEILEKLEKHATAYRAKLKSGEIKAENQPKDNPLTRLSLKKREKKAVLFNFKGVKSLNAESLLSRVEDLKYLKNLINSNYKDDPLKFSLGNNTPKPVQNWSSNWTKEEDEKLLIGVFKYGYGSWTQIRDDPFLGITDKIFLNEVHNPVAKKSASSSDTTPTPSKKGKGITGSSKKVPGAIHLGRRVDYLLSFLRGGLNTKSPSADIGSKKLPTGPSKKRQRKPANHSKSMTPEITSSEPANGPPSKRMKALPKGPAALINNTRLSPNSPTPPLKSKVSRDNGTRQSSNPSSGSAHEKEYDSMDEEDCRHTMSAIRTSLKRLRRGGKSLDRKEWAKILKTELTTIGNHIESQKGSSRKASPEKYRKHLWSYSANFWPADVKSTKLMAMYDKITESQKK
Sequence of Protein translocase subunit SecA (Escherichia coli (strain K12)) (P10408 whole entry): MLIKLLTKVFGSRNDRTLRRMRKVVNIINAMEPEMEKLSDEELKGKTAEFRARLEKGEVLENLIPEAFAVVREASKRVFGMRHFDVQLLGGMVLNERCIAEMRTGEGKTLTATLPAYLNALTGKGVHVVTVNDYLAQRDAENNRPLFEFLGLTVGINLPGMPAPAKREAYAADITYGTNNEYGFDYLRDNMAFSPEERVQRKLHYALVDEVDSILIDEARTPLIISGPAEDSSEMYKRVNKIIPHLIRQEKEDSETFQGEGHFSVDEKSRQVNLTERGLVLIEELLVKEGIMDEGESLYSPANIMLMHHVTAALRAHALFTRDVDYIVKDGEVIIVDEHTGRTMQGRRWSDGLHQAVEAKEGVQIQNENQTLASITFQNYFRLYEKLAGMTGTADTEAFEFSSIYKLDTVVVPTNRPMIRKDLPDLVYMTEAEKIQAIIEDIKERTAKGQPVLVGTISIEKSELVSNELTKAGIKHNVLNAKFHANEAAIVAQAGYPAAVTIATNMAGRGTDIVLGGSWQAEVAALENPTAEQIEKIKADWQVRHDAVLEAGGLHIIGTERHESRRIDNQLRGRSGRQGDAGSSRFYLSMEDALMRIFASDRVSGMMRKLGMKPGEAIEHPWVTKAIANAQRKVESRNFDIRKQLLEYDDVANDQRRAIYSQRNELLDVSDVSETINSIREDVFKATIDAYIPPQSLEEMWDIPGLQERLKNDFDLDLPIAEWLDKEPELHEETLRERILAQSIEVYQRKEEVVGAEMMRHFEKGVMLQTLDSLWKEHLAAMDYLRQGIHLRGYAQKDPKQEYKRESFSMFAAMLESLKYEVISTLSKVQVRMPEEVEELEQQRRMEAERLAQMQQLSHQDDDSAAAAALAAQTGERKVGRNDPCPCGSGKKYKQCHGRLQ
Sequence of Sialic acid-binding Ig-like lectin 9 (Homo sapiens) (Q9Y336 whole entry): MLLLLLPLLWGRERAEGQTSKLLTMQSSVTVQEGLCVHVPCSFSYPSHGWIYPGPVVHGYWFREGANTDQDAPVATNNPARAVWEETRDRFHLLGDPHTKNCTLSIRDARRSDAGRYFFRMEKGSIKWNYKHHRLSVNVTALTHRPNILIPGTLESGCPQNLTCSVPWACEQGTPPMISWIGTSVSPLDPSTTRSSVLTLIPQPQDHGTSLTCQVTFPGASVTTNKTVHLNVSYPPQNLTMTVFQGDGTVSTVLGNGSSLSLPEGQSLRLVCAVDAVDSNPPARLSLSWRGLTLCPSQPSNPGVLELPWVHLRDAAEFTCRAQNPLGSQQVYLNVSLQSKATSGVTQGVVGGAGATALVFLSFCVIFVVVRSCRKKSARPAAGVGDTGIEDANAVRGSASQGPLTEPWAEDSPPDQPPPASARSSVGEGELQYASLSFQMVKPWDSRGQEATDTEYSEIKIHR

In the case of `CCOC(=O)NC(CNC(=O)CCc1ccccn1)CC(C)C` (stereo unspecified), the Percent Effect in [1] was -7.25%; in experiment [2], 0%; in experiment [3] it was 0.68%; in experiment [4], -3.55%; in [5], 3.62%; in experiment [6] it was 2.73%. Also, the Percent Effect in [7] was 4.72%; in [8], -1.48%; in experiment [9], -5.38%; in experiment [10], 3.7%; in [11], -0.238%.

As to `CC(C)c1nc(C2CCCN(C(=O)CCCn3cncn3)C2)no1` (stereo unspecified), the Percent Effect in experiment [1] is -4.23%; in experiment [2] it was 21.6%; in experiment [3] it was -6.76%; in experiment [4], 9.76%; in [5] it was 2.36%; in experiment [6], -10.4%. The Percent Effect in experiment [7] is 12.1%; in [8], -60.1%; in experiment [9], 8.37%; in experiment [10], 16.1%; in experiment [11], -12.8%.

Regarding `CO[C@H]1CCN(c2ccc(C)nn2)[C@H]1Cc1cnn(C)c1`, the Percent Effect in [1] is -5.98%; in experiment [2] it was 2.7%; in experiment [3], -6.04%; in [4], 1.75%; in [5] it was 0.977%; in [6] it was 0.417%. Also, the Percent Effect was 14.4% in [7]; -17.9% in experiment [8]; 9.9% in experiment [9]; 11% in experiment [10]; -6.2% in [11].

For `CC(C)CCn1c(=O)nc2n1C(=O)N(c1ccc(F)cc1)C2`, the Percent Effect was -5.09% in experiment [1]; -2.63% in experiment [2]; 10.5% in experiment [3]; -4.96% in experiment [4]; -1.46% in experiment [5]; -10.7% in [6]. In addition, the Percent Effect in [7] is 12.4%; in experiment [8] it was 13.5%; in [9] it was -2.13%; in [10], -10.4%; in experiment [11] it was 15.2%.

For `COCCOc1ccc(NC(=O)N2CCCC2c2cc(C)no2)cn1` (stereo unspecified), the Percent Effect was -4.97% in [1]; 0% in [2]; 0.449% in [3]; 5.01% in [4]; -0.686% in experiment [5]; -1.05% in [6]. The Percent Effect in experiment [7] was 5.74%; in experiment [8], 9.34%; in experiment [9], 5.71%; in experiment [10] it was 2.35%; in experiment [11] it was -14.1%.

On to `CCCc1nnsc1C(=O)NCC1CCN(c2ccccn2)CC1`, for which the Percent Effect in experiment [1] was -0.329%; in experiment [2], 11%; in experiment [3], -5.48%; in experiment [4], 2.44%; in [5], 4.5%; in experiment [6], 11.8%. Besides, the Percent Effect was 21.3% in experiment [7]; 25.2% in experiment [8]; 5.38% in experiment [9]; 20% in experiment [10]; -6.53% in experiment [11].

For `CCc1nccn1C1CCCN(C(=O)c2ccc3[nH]cnc3c2)C1` (stereo unspecified), the Percent Effect was -7.22% in experiment [1]; 2.63% in [2]; 2.64% in experiment [3]; 2.2% in experiment [4]; 5.36% in [5]; 1.18% in experiment [6]. For the same molecule, the Percent Effect is 9.3% in experiment [7]; 7.56% in experiment [8]; 8.51% in [9]; 10.4% in experiment [10]; -0.611% in experiment [11].

For the molecule `CCC(C)c1noc(C2CCN(C(=O)c3cccnc3)CC2)n1` (stereo unspecified), the Percent Effect in [1] is -3.05%; in experiment [2], 7.79%; in experiment [3], 0.731%; in [4], 6.36%; in experiment [5], -0.0983%; in experiment [6], -9.65%. For the same molecule, the Percent Effect in experiment [7] is 14.8%; in experiment [8], -14.3%; in [9], 5.38%; in experiment [10], 11.1%; in experiment [11], -2.94%.

As for `CCOC1CCN(C(=O)c2c(Cl)c3ccccc3n2C)CC1`, the Percent Effect in experiment [1] is -2.47%; in experiment [2] it was 0%; in experiment [3] it was -0.042%; in experiment [4] it was 1.92%; in experiment [5] it was -2.43%; in experiment [6], 3.12%. Besides, the Percent Effect in experiment [7] was 13.4%; in experiment [8], -2.41%; in experiment [9], -2.73%; in [10], 11.1%; in [11] it was -4.88%.

In the case of `CCC(=O)NCc1cc(Br)c(OC)c(OC)c1`, the Percent Effect in experiment [1] was -7.41%; in experiment [2], 5.33%; in [3] it was -0.145%; in experiment [4] it was 4.49%; in experiment [5] it was 4.19%; in [6] it was -9.9%. Moreover, the Percent Effect in [7] was 5.75%; in experiment [8], -1.33%; in experiment [9] it was 1.64%; in experiment [10] it was 11.1%; in experiment [11], -3.06%.

As to `O=C1[C@H]2CN(CC3CC3)C[C@H]2CN1Cc1cccc(F)c1`, the Percent Effect is 1.22% in [1]; -56.8% in [2]; 4.89% in experiment [3]; 3.99% in [4]; -0.0978% in [5]; -0.955% in experiment [6]. The Percent Effect in experiment [7] was 12.7%; in experiment [8], -14.7%; in [9], 2.16%; in experiment [10], 2.56%; in experiment [11] it was 9.93%.
